Pemphigus Ab inh – inhibitors of pemphigus antibody binding to human desmoglein-3; P32926; DSG3-coupled beads, scFv-anti-DSG3-GFP binding, flow cytometry; stronger effect = lower value; binding (percent of control), % at 10 µM; 310,000 tested, 0.48% active; AID 588358;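 active = binding more than 3 SD below its plate's average and above zero; inconclusive = below that plate limit but binding exactly zero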;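 note: hits lower antibody fragment binding to DSG3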
rCAG binder – binds r(CAG) RNA repeats. inhibition, % at 3 µM. r(CAG) RNA repeat, TO-PRO-1 dye displacement fluorescence. 370,000 tested, 1.3% active;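 active = inhibition above the plate cutoff, the mean of all test compounds on that plate plus 3 SD, cut at about 35% in these data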;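 note: 0% = DMSO alone and 100% = 100 µM mitoxantrone as full dye displacement; higher means more dye released from RNA so lower well fluorescence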
bovine MsrA act – activators of bovine methionine sulfoxide reductase A. 360,000 tested, 0.3% active. purified bovine MsrA, absorbance read-out. activation, % at 10.6 µM. AID 602163; in the data active = activation above about 7.5%;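 note: 0% = vehicle and 100% = reference activator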
DAGLB inh – diacylglycerol lipase beta (human) inhibition; HEK293T DAGLB membrane lysate, EnzChek fluorogenic substrate; Q8NCG7; AID 504411; 340,000 tested, 0.059% active; inhibition, % at 5.17 µM; in the data active = inhibition above about 34%;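 note: 0% = enzyme with vehicle and 100% = wells lacking enzyme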
Target sequence (Q8NCG7 whole entry, looked up): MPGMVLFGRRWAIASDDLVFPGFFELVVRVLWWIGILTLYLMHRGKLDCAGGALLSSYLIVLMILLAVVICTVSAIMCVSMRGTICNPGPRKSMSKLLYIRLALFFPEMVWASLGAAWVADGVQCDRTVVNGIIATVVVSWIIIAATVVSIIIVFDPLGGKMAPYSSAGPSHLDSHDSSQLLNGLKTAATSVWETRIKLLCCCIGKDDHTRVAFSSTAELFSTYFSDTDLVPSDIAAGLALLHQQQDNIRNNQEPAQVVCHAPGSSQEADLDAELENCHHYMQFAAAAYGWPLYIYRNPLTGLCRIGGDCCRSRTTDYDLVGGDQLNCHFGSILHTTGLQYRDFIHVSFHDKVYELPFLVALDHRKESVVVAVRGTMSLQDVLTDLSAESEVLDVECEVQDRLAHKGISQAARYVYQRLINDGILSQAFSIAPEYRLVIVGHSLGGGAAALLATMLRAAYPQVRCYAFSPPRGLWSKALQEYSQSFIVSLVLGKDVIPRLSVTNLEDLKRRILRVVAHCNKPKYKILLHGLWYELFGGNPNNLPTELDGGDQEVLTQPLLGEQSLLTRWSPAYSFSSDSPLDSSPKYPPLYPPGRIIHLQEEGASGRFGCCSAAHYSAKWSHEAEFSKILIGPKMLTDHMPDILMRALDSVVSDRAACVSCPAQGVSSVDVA
MsrA inh – inhibitors of bovine MsrA. inhibition, % at 15.5 µM. AID 651718. 360,000 tested, 0.75% active. purified bovine MsrA, absorbance read-out; in the data active = inhibition above about 4.5%;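 note: 0% = vehicle wells with enzyme and 100% = reference inhibitor wells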
NadD block – blocks S. aureus nicotinate mononucleotide adenylyltransferase. inhibition, % at 20 µM. purified NadD enzyme, colorimetric absorbance read-out. 360,000 tested, 0.78% active. AID 602399; in the data active = inhibition above about 26%
* hit, by the source's call; ? = inconclusive; . = no result given. Compounds with a hit are over-represented: about 3.2% of the library has one in this group of screens.

SMILES	Pemphigus Ab inh	rCAG binder	bovine MsrA act	DAGLB inh	MsrA inh	NadD block
O=C(Nc1ccc(Nc2ccncc2)cc1)c1ccc(Nc2ccnc3ccc([N+](=O)[O-])cc23)cc1	60*	20	-1	5	1	18
O=C1NN(c2ccccc2)C(=O)/C1=C/c1ccc(Sc2ccc(Cl)cc2)o1	84	31	-7	7	1	52*
CC(C)c1cccc(-c2ccc3c(c2)S(=O)(=O)c2cccc(C(=O)NCc4ccccc4Cl)c2C3=O)c1	99	.	-2	0	.	34*
CCCN1C(=O)/C(=c2\sc3nc(=O)c(Cc4ccc(C)cc4)nn3c2=O)c2ccccc21	68*	5	-10	5	2	5
C=CCn1c(SCC(=O)Nc2ccc(CCCC)cc2)nnc1-c1ccc(Cl)cc1	.	2	.	.	.	.
O=C1CS/C(=C/C(=O)c2ccccc2)N1	87	2	-6	-2	5	-3
CN1C/C(=C/c2ccccc2)N2C(=O)C[C@@H](c3ccccc3)N=C12	.	-2	.	.	.	.
O=S(=O)(Nc1nc2ccccc2nc1Cl)c1cccc(C(F)(F)F)c1	103	42*	-2	9	0	1
CCCc1nc2cc(C)c(Br)c(C)n2c1Cc1ccccc1OC	.	10	-7	.	2	3
O=C(Nc1ccc(N2CCOCC2)c(S(=O)(=O)Nc2ccccc2Cl)c1)c1ccc(F)cc1	94	11	-6	-5	0	0
O=C(Nc1ccc(Cl)c([N+](=O)[O-])c1)c1ccco1	118	-1	-3	3	1	-8
CCOc1c(Cl)cc(C(=O)Nc2ccccc2C(=O)O)cc1Cl	103	51*	-2	12	-1	8
CC(C)CCNC(=O)CN1N=C(c2ccc(Cl)cc2)CCC1=O	105	-9	-2	2	1	-4
COC(=O)C[C@H]1CC[C@@H]2[C@H](COc3ccc(NC(=O)c4cccc(Cl)c4)cc3C(=O)N2C)O1	.	6	.	.	.	.
Cc1cccc(N2CCN(c3ccc4cc(S(=O)(=O)N5CCCCC5)ccc4n3)CC2C)c1 (stereo not drawn)	79	1	-1	-1	1	28
Cc1ccc(-c2ccc(C(=O)NCc3ccccc3)o2)c2ccccc12	98	4	-3	-8	2	0
COc1cccc(-c2cc(C(=O)N/N=C/c3ccco3)c3ccccc3n2)c1	.	9	-3	-3	2	10
O=C(NCCN1C(=O)S/C(=C\c2ccc(Cl)c(Cl)c2)C1=O)c1cnccn1	88*	9	-2	0	0	15
Cc1ccc(-n2sc3ccccc3c2=O)cc1S(=O)(=O)N1CCCCC1	12*	24	4	11	1	6
COC(=O)Nc1nc2c(C)cccc2s1	110	0	-1	-5	1	-2
O=C(Nc1sc2c(c1C(=O)O)CCCC2)c1cccc(Cl)c1	94	84*	4	16	2	-9
O=C(O)/C=C/c1cn(-c2ccccc2)nc1-c1cccc([N+](=O)[O-])c1	97	12	-2	-1	-1	-5
COc1ccc(N(CC(=O)Nc2cccnc2)S(=O)(=O)c2ccc(C)cc2)cc1Cl	114	3	-1	1	0	2
CCOC(=O)C1=C(C)Nc2ccccc2N/C1=N\S(=O)(=O)c1cc(C(=O)O)ccc1Cl	.	10	-3	-1	1	2
CCN(CC(=O)Nc1ccc(Br)cc1)CC(=O)Nc1cc(C)on1	66*	-2	-10	-5	0	-2
SMILES	Pemphigus Ab inh	rCAG binder	bovine MsrA act	DAGLB inh	MsrA inh	NadD block
Cc1ccc(CN2C(=O)N/C(=C\c3cccn3-c3cccc(C(=O)O)c3)C2=O)cc1	103	47*	-11	5	3	4
CCOC(=O)c1cc(-c2ccc(/C=C3/C(=O)N(c4ccc(C(=O)O)cc4)N=C3C)o2)ccc1Cl	63*	4	-1	0	1	5
CCOC(=O)c1cc(C)sc1NC(=O)CSC1=NCCS1	98	-2	-10	-13	0	-6
O=C(C(=O)N1CCN(c2ccncc2)CC1)c1cccc(Br)c1	.	3	.	.	0	.
CC1CCc2c(sc(NC(=O)CSc3ncn[nH]3)c2C#N)C1 (stereo not drawn)	99	5	-1	-1	2	1
COc1ccc(-c2ccc(CCC(=O)O)n2CC(=O)Nc2cccc(OC)c2)cc1	100	15	-2	3	4.7*	-5
O=C(CCC(=O)OCC(=O)c1ccccc1)Nc1cccc2cccnc12	8.4*	3	-11	-1	1	-4
O=C(CSc1nnc(-c2ccc(O)cc2)n1Cc1ccco1)c1ccccc1	.	0	0	1	0	3
O=C(COCc1ccccc1)NC1CCCCN(Cc2ccc(Cl)cc2)C1=O (stereo not drawn)	.	2	.	.	.	.
Cc1ccc(C(=O)N/C(=C/c2ccc(Cl)cc2)C(=O)NCC2CCCO2)cc1 (stereo not drawn)	101	-2	-1	0	0	2
O=C1NC(=S)NC1=Cc1ccco1	78*	17	-11	0	3	2
CCOC(=O)N1CCN(S(=O)(=O)c2ccc(C(=O)NNc3nc4cc(C)cc(C)c4s3)cc2)CC1	95	.	-1	5	.	39*
CCCC/C=C1/[C@H](c2ccc(Cl)cc2)N(Cc2ccc3c(c2)OCO3)C2=N[C@H](c3ccccc3)CC(=O)N21	.	10	.	.	.	.
COc1cc(C(=O)NCCc2ccc(F)cc2)ccc1OCC(=O)N1CCOCC1	86*	.	1	4	.	1
O=C1c2cc(CO)cc(O)c2C(=O)c2c(O[C@@H]3OC(CO)[C@@H](O)[C@@H](O)[C@@H]3O)cccc21 (stereo partly drawn)	84	0	-8	-2	0	-2
COc1ccc(NC(=O)c2ccc3ccccc3c2)cc1	97*	7	0	-2	0	-11
Oc1ccc(/C=N/Nc2nc(-c3cccnc3)nc3ccccc23)c(O)c1	78*	31	-4	1	0	39*
COc1ccc(OC)c(NC(=O)CSc2nc3[nH]c(=O)[nH]c(=O)c3s2)c1	102	37*	-8	2	2	11
COC(=O)c1cc(=O)nc(NN=Cc2ccco2)s1	.	10	-7	.	4	2
N#Cc1c(N2C(=O)Nc3ccccc3N2O)sc2c1CCCC2	109	12	2	10	1	1
O=C(N/N=C/c1cc(Br)cc(Br)c1O)c1cccc(S(=O)(=O)N2CCOCC2)c1	95	5	-6	4	1	35*
COc1cccc(NC(=O)Nc2c(-c3ccc(F)cc3)nc3ncccn23)c1	.	5	.	.	.	.
CC(=O)N1CCN(c2ccc(NC(=O)C(c3ccccc3)c3ccccc3)cc2)CC1	38*	-6	-3	3	0	1
CCC1=NN2C(=N)/C(=C\c3ccc(OCc4cc(=O)n5nc(CC)sc5n4)c(OC)c3)C(=O)N=C2S1	62*	21	-11	1	2	44*
O=C(NCCCNc1ccc(C(F)(F)F)cc1[N+](=O)[O-])c1cc(F)c(F)cc1Cl	114	3	8.7*	-2	0	-10
Cc1ccc(S(=O)(=O)CC(=O)c2cc3cccc(C)c3oc2=O)cc1	49*	9	2	6	0	13
C[C@@H]1ON(C)[C@H]2C[C@H]3c4cc(-c5cc6ccccc6o5)ccc4CCN3C[C@@H]12	.	8	.	.	0	.

Bioassay records: PubChem BioAssay, several laboratories
